Where “and” joins values, the source holds several entries; their conditions need not be identical. Equal entries are not always repeated. Records with an inconclusive call do not appear. More than one record can exist for a structure, and the calls need not agree. Calls of active or inactive are those of the source. The calls were made as follows, unless noted: active = hit-call score of the fitted dose curve at least 0.9, where 1 is the maximum; inactive = score below 0.9.

The target of assay [1] is CCAAT/enhancer-binding protein beta (Homo sapiens) (UniProt P17676). As to the kind of experiment: ATG_C_EBP_CIS: Attagene CIS-FACTORIAL HepG2 Assay for human CCAAT/Enhancer Binding Protein (C/EBP) beta (AID 2282927). Conditions: HepG2 Attagene cis-factorial transcription factor reporter; actives raise or lower the signal. The gist of the method:
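Endogenous C/EBPb-driven reporter transcripts measured in transfected human HepG2 cells at 24 h via RT-PCR and capillary electrophoresis of labelled fragments. Activity fitted in both directions relative to DMSO baseline.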

Assay [2] in a line: ATG_AP_1_CIS: Attagene CIS-FACTORIAL HepG2 Assay for human Activator Protein 1 (AP-1) (AID 2282931). Particulars: HepG2 Attagene cis-factorial AP-1 reporter mRNA; actives raise or lower the signal. The gist of the method:
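We transfected HepG2 cells transiently with a set of cis-regulated reporter transcription units, dosed them for 24 h, and quantified reporter mRNA via RT-PCR and capillary electrophoresis, scoring gain or loss of signal relative to DMSO.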

The nature of assay [3]: ATG_BRE_CIS: Attagene CIS-FACTORIAL HepG2 Assay for human Bone Morphogenetic Protein (BMP) Response Element (BRE) (AID 2282933). Particulars: HepG2 BMP response element reporter, Attagene transcription factor profiling; actives raise or lower the signal. The gist of the method:
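Fluorescence-labelled reporter cDNA fragments, separated by capillary electrophoresis, gave the signal for this component of a 52-readout multiplex. HepG2 cells were transfected, exposed to chemicals for 24 h, and compared with DMSO using bidirectional fitting.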

A short description of assay [4]: ATG_M_06_CIS: Attagene CIS-FACTORIAL HepG2 Assay for M06 Transcription Factor (Internal Marker) (AID 2282950). Conditions: HepG2 Attagene CIS-FACTORIAL M06 internal marker reporter; actives raise or lower the signal. The method, boiled down: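 Measured 24 h post-dosing in transiently transfected HepG2 cells, this internal-marker endpoint reports reporter mRNA via RT-PCR with fluorescent primer extension and capillary electrophoresis. DMSO served as negative control and baseline for bidirectional fitting.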

Assay [5] in a line: ATG_RORE_CIS: Attagene CIS-FACTORIAL HepG2 Assay for human RAR-related Orphan Receptor Element (RORE) (AID 2282959). Conditions: HepG2 Attagene cis-factorial RORE reporter, mRNA; actives raise or lower the signal. The method, boiled down:
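Transfect HepG2 with MRTUs; treat 24 h; extract RNA; RT with oligo(dT); PCR with reporter-specific primers; 6-FAM primer extension; HpaI digest 2 h at 37 C; capillary electrophoresis. Fit vs DMSO, bidirectional.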

Assay [6] can be described thus: ATG_M_06_TRANS: Attagene TRANS-FACTORIAL HepG2 Assay for M06 Transcription Factor (Internal Marker) (AID 2282983; active = hit-call score of the fitted dose curve at least 0.9, where 1 is the maximum;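 also: reporter transcript level by RT-PCR then capillary electrophoresis fluorescence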). Particulars: HepG2 Attagene TRANS M06 internal marker reporter. The method, boiled down: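 After a 24 h chemical treatment of transfected HepG2, RNA underwent DNase I treatment, reverse transcription and reporter-specific PCR; labelled, HpaI-digested products were sized by capillary electrophoresis. Signal increase relative to DMSO defined activity.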

The target in assay [7] is Nuclear receptor subfamily 4 group A member 2 (Homo sapiens) (UniProt P43354). Nature of the assay: ATG_NURR1_TRANS: Attagene TRANS-FACTORIAL HepG2 Assay for human Nuclear Receptor Related Protein 1 (NURR1) (AID 2282985; active = hit-call score of the fitted dose curve at least 0.9, where 1 is the maximum). Conditions: HepG2 Attagene TRANS reporter, mRNA readout. The gist of the method:
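Cells: HepG2, transiently transfected. Exposure: 24 h. Detection: fluorescence of labelled RT-PCR products separated by capillary electrophoresis; upward fit versus DMSO.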

The nature of assay [8]: TOX21_p53_BLA_p2_viability: Viability Assessment in the Tox21 HCT-116 p53 Agonism Beta-lactamase Assay, Phase 2 (AID 2283591; active = hit-call score of the fitted dose curve at least 0.9, where 1 is the maximum;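 also: compound exposure lasted 16 h at 37 °C; actives lower the ATP signal meaning cytotoxicity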). The gist of the method: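 Cytotoxicity readout: CellTiter-Glo ATP luminescence, 30 min at room temperature, after the beta-lactamase read. Cells were HCT116 exposed 16 h at 37C to compounds pin-transferred at 217-fold dilution from DMSO stocks.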

Assay [9] concerns the target Cellular tumor antigen p53 (Homo sapiens) (UniProt P04637). As to the kind of experiment: TOX21_p53_BLA_p2_ratio: Tox21 HCT-116 p53 Agonism Beta-lactamase Assay, Ratio, Phase 2 (AID 2283592; active = hit-call score of the fitted dose curve at least 0.9, where 1 is the maximum). The gist of the method:
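In this cell-based reporter format, HCT116 cells were dosed with chemicals delivered from DMSO by 217-fold dilution and incubated 16 h at 37C. Emission at 460 and 530 nm after 2 h CCF4-AM loading provided the ratio, fitted upward versus DMSO.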

The target is the same in assay [10]. Nature of the assay: TOX21_p53_BLA_p3_ratio: Tox21 HCT-116 p53 Agonism Beta-lactamase Assay, Ratio, Phase 3 (AID 2283596; active = hit-call score of the fitted dose curve at least 0.9, where 1 is the maximum). The method, boiled down: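 HCT116 p53-bla cells (4000/well) given compound in DMSO (217-fold dilution) after 5 h, incubated 16 h at 37C. CCF4-AM substrate 2 h at room temperature; 460/530 nm emission ratio, gain fitted against DMSO.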
For assay [11] the target is unchanged. As to the kind of experiment: TOX21_p53_BLA_p5_ratio: Tox21 HCT-116 p53 Agonism Beta-lactamase Assay, Ratio, Phase 5 (AID 2283599; active = hit-call score of the fitted dose curve at least 0.9, where 1 is the maximum). The gist of the method: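 Beta-lactamase reporter ratio (blue 460 nm over green 530 nm, 405 nm excitation) after 2 h CCF4-AM loading, in HCT-116 cells exposed 16 h at 37 C to compounds pinned at 217-fold dilution. Increases relative to DMSO baseline scored.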

A short description of assay [12]: ATG_E_Box_CIS: Attagene CIS-FACTORIAL HepG2 Assay for human Enhancer Box (E-box) (AID 2282936). Conditions: HepG2 E-box cis-reporter transcription, actives raise or lower the signal. The method, boiled down: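 DMSO served as negative control and baseline for bidirectional fitting. Human hepatoma HepG2 cells, transiently transfected with cis-reporter constructs, were dosed 24 h; reporter mRNA read by RT-PCR and capillary electrophoresis.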

Assay [13] in a line: ATG_GLI_CIS: Attagene CIS-FACTORIAL HepG2 Assay for human Zinc Finger Protein GLI1 (AID 2282945). Particulars: HepG2, Attagene cis-factorial reporter mRNA, GLI element; actives raise or lower the signal. The method, boiled down: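 Bidirectional curve fits relative to DMSO, using reporter mRNA levels from RT-PCR plus capillary electrophoresis. Cells were HepG2 transiently carrying cis-regulated reporter constructs, harvested 24 h after dosing.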

Assay [14] in a line: ATG_PBREM_CIS: Attagene CIS-FACTORIAL HepG2 Assay for human Phenobarbital-responsive Enhancer Module (PBREM) (AID 2282955). Conditions: HepG2 PBREM cis-reporter, Attagene multiplexed transcription; actives raise or lower the signal. The method, boiled down:
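Multiplexed cis-reporter readout in human hepatoma HepG2 cells; PBREM-regulated transcript quantified after 24 h exposure by fluorescent RT-PCR fragment analysis. Signal changes up or down fitted relative to DMSO.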

Assay [15] in a line: ATG_M_19_TRANS: Attagene TRANS-FACTORIAL HepG2 Assay for M19 Transcription Factor (Internal Marker) (AID 2282974; active = hit-call score of the fitted dose curve at least 0.9, where 1 is the maximum). Particulars: HepG2 Attagene TRANS-FACTORIAL M19 internal marker reporter. The method, boiled down:
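Multiplexed TRANS format: HepG2 liver cells bearing transient GAL4-UAS reporter units, chemical treatment 24 h, reporter transcripts quantified by RT-PCR plus capillary electrophoresis. DMSO defines baseline.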

Assay [16] addresses Hepatocyte nuclear factor 4-alpha (Homo sapiens) (UniProt P41235). As to the kind of experiment: ATG_HNF4a_TRANS: Attagene TRANS-FACTORIAL HepG2 Assay for human Hepatocyte Nuclear Factor 4 alpha (HNF4a) (AID 2282982; active = hit-call score of the fitted dose curve at least 0.9, where 1 is the maximum). Particulars: HepG2 HNF4a transactivation reporter, mRNA readout. The gist of the method:
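Transfected HepG2 reporter cells are dosed for 24 h; reporter RNA is reverse-transcribed, amplified, fluorescently labelled and HpaI-digested before CE sizing. Positive-direction fit against DMSO.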

In assay [17] the target is Nuclear respiratory factor 1 (Homo sapiens) (UniProt Q16656). As to the kind of experiment: ATG_NRF1_CIS: Attagene CIS-FACTORIAL HepG2 Assay for human Nuclear Respiratory Factor 1 (NRF1) Orphan Gene (AID 2282987). Particulars: HepG2 NRF1 cis-element reporter, Attagene multiplex; actives raise or lower the signal. The method, boiled down:
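Reporter mRNA induction or loss in HepG2 cells after 24 h dosing; cis-regulated reporter constructs report endogenous transcription-factor activity. Quantified by RT-PCR/capillary electrophoresis fluorescence, DMSO-referenced.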

Assay [18] has as its target human Retinoid X Receptor beta (RXRb), RXRB (gene 6257) (UniProt P28702). As to the kind of experiment: ATG_RXRb_TRANS: Attagene TRANS-FACTORIAL HepG2 Assay for human Retinoid X Receptor beta (RXRb) (AID 2283013; active = hit-call score of the fitted dose curve at least 0.9, where 1 is the maximum). The method, boiled down: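 Multiplexed TRANS reporter assay in HepG2; 24 h dosing; reporter mRNA by RT-PCR/CE fluorescence; gain-of-signal relative to DMSO.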

Assay [19] can be described thus: ATG_M_19_CIS: Attagene CIS-FACTORIAL HepG2 Assay for M19 Transcription Factor (Internal Marker) (AID 2282939). Particulars: HepG2 Attagene CIS-FACTORIAL M19 internal marker reporter; actives raise or lower the signal. The method, boiled down: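 HepG2, MRTU transient transfection, 24 h dosing. Total RNA → RT-PCR → 6-FAM primer extension → HpaI digest → CE fluorescence. Bidirectional curve fit, DMSO negative control.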

Assay [20] is described as follows: ATG_NF_kB_CIS: Attagene CIS-FACTORIAL HepG2 Assay for human Nuclear Factor Kappa B (NF-kB) (AID 2282991). Conditions: HepG2 Attagene cis-factorial NF-kB reporter mRNA; actives raise or lower the signal. The method, boiled down:
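DMSO served as negative control and baseline for bidirectional curve fitting. Transiently transfected HepG2 cells were dosed for 24 h, then reporter transcripts were measured by RT-PCR with capillary electrophoresis detection.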

Sequence of Cellular tumor antigen p53 (Homo sapiens) (P04637 whole entry, looked up): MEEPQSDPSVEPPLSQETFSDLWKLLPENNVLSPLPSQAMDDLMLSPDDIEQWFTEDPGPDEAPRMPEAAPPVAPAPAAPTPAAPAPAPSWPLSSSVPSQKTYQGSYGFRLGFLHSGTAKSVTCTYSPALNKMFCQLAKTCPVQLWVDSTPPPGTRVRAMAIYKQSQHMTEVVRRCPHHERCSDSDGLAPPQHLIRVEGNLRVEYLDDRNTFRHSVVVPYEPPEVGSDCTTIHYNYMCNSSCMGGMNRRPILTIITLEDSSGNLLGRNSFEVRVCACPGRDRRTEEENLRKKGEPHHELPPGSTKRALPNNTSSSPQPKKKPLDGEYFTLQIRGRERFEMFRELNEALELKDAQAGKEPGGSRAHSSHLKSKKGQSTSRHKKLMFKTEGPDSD
Sequence of Nuclear respiratory factor 1 (Homo sapiens) (Q16656 whole entry, looked up): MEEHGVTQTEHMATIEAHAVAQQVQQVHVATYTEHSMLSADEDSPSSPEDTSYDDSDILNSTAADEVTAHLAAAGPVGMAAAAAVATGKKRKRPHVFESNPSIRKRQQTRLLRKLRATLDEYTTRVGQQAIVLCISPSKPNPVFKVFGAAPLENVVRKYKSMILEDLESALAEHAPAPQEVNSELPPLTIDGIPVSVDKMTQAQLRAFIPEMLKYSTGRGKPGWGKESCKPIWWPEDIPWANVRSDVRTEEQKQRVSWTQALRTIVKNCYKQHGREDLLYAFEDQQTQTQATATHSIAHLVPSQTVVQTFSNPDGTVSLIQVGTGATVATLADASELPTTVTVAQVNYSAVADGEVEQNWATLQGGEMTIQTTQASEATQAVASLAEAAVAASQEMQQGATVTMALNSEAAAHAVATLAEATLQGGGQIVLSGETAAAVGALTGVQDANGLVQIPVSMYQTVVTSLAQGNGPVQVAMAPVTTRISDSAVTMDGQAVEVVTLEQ
Sequence of Hepatocyte nuclear factor 4-alpha (Homo sapiens) (P41235 whole entry, looked up): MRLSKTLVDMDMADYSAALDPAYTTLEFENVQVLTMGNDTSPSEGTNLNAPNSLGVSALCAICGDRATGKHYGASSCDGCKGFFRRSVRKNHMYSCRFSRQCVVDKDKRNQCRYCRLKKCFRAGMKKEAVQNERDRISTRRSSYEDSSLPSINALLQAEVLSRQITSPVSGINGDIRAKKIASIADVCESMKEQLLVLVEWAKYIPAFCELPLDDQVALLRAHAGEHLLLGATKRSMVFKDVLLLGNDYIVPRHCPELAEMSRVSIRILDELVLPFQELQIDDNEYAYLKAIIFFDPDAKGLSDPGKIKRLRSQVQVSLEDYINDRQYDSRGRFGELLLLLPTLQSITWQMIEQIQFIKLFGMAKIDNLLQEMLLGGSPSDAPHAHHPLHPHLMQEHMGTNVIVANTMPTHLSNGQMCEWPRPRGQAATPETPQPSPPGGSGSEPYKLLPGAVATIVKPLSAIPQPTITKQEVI
Sequence of CCAAT/enhancer-binding protein beta (Homo sapiens) (P17676 whole entry, looked up, the tested form may be a part): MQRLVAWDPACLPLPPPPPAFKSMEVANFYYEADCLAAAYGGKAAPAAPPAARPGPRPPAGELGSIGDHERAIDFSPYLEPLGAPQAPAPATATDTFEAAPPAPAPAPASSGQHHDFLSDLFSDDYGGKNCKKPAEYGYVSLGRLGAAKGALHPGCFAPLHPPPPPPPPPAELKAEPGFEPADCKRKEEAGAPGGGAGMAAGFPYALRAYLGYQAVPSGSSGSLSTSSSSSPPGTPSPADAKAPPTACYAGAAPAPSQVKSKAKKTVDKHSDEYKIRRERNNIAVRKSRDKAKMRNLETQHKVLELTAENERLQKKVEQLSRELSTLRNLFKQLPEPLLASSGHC
Sequence of human Retinoid X Receptor beta (RXRb), RXRB (gene 6257) (P28702 whole entry, looked up): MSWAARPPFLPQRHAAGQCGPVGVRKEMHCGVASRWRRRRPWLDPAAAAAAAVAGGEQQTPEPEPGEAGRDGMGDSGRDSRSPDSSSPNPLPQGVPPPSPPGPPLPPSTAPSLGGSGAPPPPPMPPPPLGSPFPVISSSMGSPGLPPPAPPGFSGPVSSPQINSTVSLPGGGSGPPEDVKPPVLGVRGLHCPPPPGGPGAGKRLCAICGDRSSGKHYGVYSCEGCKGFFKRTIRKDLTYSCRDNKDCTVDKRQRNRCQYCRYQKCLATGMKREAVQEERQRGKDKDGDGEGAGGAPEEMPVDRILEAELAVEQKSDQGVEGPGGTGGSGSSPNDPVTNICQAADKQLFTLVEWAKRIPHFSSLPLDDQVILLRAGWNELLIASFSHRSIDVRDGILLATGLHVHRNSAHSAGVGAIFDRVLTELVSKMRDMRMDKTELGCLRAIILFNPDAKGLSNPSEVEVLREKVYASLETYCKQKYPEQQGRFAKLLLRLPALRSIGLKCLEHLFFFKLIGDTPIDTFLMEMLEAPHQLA
Sequence of Nuclear receptor subfamily 4 group A member 2 (Homo sapiens) (P43354 whole entry, looked up): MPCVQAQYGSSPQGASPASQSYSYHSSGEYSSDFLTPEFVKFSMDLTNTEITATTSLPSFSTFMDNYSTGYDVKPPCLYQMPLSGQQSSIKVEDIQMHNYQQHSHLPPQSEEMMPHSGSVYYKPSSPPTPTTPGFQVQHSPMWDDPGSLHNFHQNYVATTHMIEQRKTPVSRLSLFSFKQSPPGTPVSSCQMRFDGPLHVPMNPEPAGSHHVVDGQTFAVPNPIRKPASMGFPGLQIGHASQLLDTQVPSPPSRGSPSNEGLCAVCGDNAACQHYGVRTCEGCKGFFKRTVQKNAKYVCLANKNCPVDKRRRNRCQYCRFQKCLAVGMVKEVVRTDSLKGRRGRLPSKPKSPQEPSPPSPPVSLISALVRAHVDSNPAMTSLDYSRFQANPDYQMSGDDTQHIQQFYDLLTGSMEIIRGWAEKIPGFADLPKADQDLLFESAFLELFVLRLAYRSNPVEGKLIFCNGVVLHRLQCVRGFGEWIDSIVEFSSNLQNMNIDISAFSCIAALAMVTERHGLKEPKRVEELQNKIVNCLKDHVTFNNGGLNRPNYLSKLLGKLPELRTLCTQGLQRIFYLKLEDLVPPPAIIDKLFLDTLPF

Broadly, the AC50 is the concentration at which the activity in the assay is half-maximal. On to `Oc1ccc(C2(c3ccc(O)cc3)c3ccccc3-c3ccccc32)cc1`, for which the half-maximal activity concentration (AC50) in assay [1] is 17.1 µM (active); in assay [5], 18.6 µM (active); in [9], 265 nM (active); in [10] it was 906 nM (active); in [11], 76.6 µM (active). Moreover, the result in [2], in assay [3], in assay [4], in assay [6], in assay [7] and in [8] was inactive.
As for `CCCC=NO`, the result in assay [1], in [3], in [12], in assay [13], in assay [14] and in [15] was inactive. Moreover, the compound was classed as inactive in [16], in assay [17], in [18], in assay [8], in assay [10] and in [11].
`Nc1ccccc1C(=O)OCCc1ccccc1`: the result in assay [2], in assay [3], in assay [12], in assay [19], in assay [13] and in assay [4] was inactive. Moreover, the compound was classed as inactive in assay [16], in assay [6], in [7], in assay [8], in [9] and in assay [10]. For the same compound, the result in assay [11] was inactive. Besides, the half-maximal activity concentration (AC50) in assay [14] is 21.3 µM (active); in [18], 33.4 µM (active).
Consider `O=[N+]([O-])C=Cc1ccccc1`, for which the outcome in [1], in assay [19], in assay [14], in assay [5], in assay [6] and in [18] was inactive. Further, the AC50 is 44.2 µM (active) in assay [3]; 25.5 µM (active) in assay [12]; 31.2 µM (active) in [13]; 47.5 µM (active) in assay [16]; 38.5 µM (active) in assay [17]; 27.2 µM (active) in assay [8]. Also, the AC50 in [9] was 8760 nM (active).
As for `C[C@]12CC[C@H]3[C@@H](CC[C@@]45O[C@@H]4C(O)=C(C#N)C[C@]35C)[C@@H]1CC[C@@H]2O`, the result in [3], in assay [12], in assay [19], in assay [4], in [14] and in assay [5] was inactive. In addition, the compound was called inactive in [16], in assay [6], in assay [7], in [17], in [8] and in assay [10]. Also, in [11], the result was inactive. For the same compound, the AC50 in assay [20] was 18.6 µM (active); in assay [9], 64.6 µM (active) and 35.9 µM (active); in assay [10] it was 67000 nM (active); in assay [11], 68.6 µM (active).
Regarding `CC(C)(c1cc(Cl)c(O)c(Cl)c1)c1cc(Cl)c(O)c(Cl)c1`, the outcome in assay [1], in [2], in assay [3], in assay [12], in [19] and in [4] was inactive. Moreover, the call in [15], in [16], in [6], in [17] and in assay [11] was inactive. The half-maximal activity concentration (AC50) in assay [13] is 60.7 µM (active); in assay [7] it was 47.9 µM (active); in assay [20] it was 9 µM (active); in assay [18], 9.09 µM (active); in assay [8] it was 46.1 µM (active) and 33.1 µM (active); in [9] it was 37 µM (active) and 16.5 µM (active). The AC50 in [10] was 48.2 µM (active) and 17.7 µM (active); in assay [11] it was 24.2 µM (active).
On to `O=C=Nc1ccccc1`, for which the outcome in assay [1], in [2], in assay [12], in [4], in assay [14] and in [15] was inactive. Further, the result in assay [16], in [17] and in assay [20] was inactive.
In the case of `CN(N=O)c1ccccc1`, the outcome in assay [1], in [3], in assay [12], in [19], in [4] and in assay [14] was inactive. Moreover, the call in assay [5], in assay [16], in [6], in [17] and in assay [20] was inactive.
On to `CC(C)C#N`, for which the outcome in assay [1], in [3], in assay [12], in assay [19], in assay [13] and in [14] was inactive. Also, the outcome in assay [15], in assay [16] and in assay [20] was inactive.

Values taken from PubChem BioAssay (EPA / NIEHS).
